Measured values taken from PubChem BioAssay AID720553 (National Center for Advancing Translational Sciences (NCATS), 2013).
About 3,300 (0.97%) of roughly 340,000 compounds were called active. The sample as a whole holds a higher share of actives than the screen did. Values without a mark were called inactive.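 The calls were made as follows: active = maximum activity change below -70%; inconclusive = maximum activity change from -70% to -50%; inactive = maximum activity change above -50%.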

Test system: Potassium voltage-gated channel subfamily H member 2, brain isoform KCNH2 3.1 (human)
Test: qHTS for Inhibitors of KCHN2 3.1: Mutant qHTS
Conditions: U2OS KCNH2 3.1, thallium flux FluxOr; stronger effect = lower value
Summary of the method: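 Steps: virus added to U2OS suspension (4 h, RT, dark); medium with 10% FBS added, cells plated, 37 C overnight; FluxOr/Red40 loading buffer 45 min RT; stimulation buffer, 2 min kinetic read; rate constant normalized.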
% is scaled to controls: 0 for no effect and ±100 for the full control effect.

| SMILES | activity change |
| --- | --- |
| Cc1cc(OCC(=O)Nc2nccs2)c2c(C)c(C)c(=O)oc2c1 | -8.76% |
| Cc1cc2oc(=O)cc(CN3CCN(S(=O)(=O)c4cccs4)CC3)c2cc1C(C)C | -5.54% |
| C[C@H](CO)N1C[C@H](C)[C@@H](CN(C)Cc2ccc3c(c2)OCO3)OCc2cnnn2CCCC1=O | -0.449% |
| CN1OC[C@@H]2CN(S(=O)(=O)c3cccc(C(F)(F)F)c3)[C@H](c3ccc(-c4cc5ccccc5o4)cc3)C[C@@H]21 | -6.35% |
| CC(C)c1cc(C(=O)NC2CCCCCC2)c2ccccc2n1 | 2.17% |
| CC(=O)Nc1ccc(NC(=O)CCCNC(=O)c2ccc(Cl)cc2)cc1 | 7.78% |
| CCOC(=O)c1c(NC(=S)SC)sc(C(=O)N2CCc3ccccc3C2)c1C | -4.73% |
| CCCC(NC(=O)c1ccccc1)c1nc2ccccc2n1Cc1ccc(C(=O)OC)o1 (centres undefined) | -82% (active) |
| O=C(CN1CCN(C(=O)c2ccco2)CC1)Nc1ccc2c(c1)OCO2 | 0.979% |
| Cc1cccc(N2CCC(NCc3c(C(=O)N4CCCCC4)nc4c(C)cccn34)CC2)c1 | -70.6% (active) |
| Cc1cn([C@H]2C[C@H](O)[C@@H](CNC(=O)[C@H](N)Cc3cccnc3)O2)c(=O)[nH]c1=O | 0.448% |
| Cc1ccc(C(CNC(=O)Nc2cccc(C)c2)N2CCN(C)CC2)cc1 (centres undefined) | 3.75% |
| O=C1c2ccccc2C(=O)c2c1cccc2N1CCN(Cc2ccccc2)CC1 | -89.4% (active) |
| C#CC(CCN1CCCCC1)(OC)c1ccccc1 (centres undefined) | 58.1% |
| Cc1ccccc1NC(=O)c1cnn(-c2ccccc2)c1NC(=O)c1ccco1 | 11.4% |
| Cc1cc(Br)ccc1NC(=O)c1sc2ncn(CC(=O)N3CCN(c4ccccn4)CC3)c(=O)c2c1C | -4.47% |
| O=C(Nc1ccc(S(=O)(=O)N2CCCCCC2)cc1)c1c(F)cccc1F | -17.5% |
| CCOc1ccc(N(C)Cc2cc(=O)oc3ccc(OC)cc23)cc1 | -0.899% |
| COc1ccc(-c2csc(Nc3cccc(C)n3)n2)cc1OC | -0.0615% |
| Cc1cc2c3ccccc3[nH]c(=O)n2n1 | -1.28% |
| COc1cc2nnn(-c3ccncc3)c2cc1OC | -4.09% |

| SMILES | activity change |
| --- | --- |
| COc1cc(NC(=O)C2=C(C)OCCS2)c(Cl)cc1C(=O)NCCCN1CCCC(C)C1 (centres undefined) | -7.47% |
| O=C(CN1CCN(C(=O)c2cccc(F)c2)CC1)Nc1ccccc1F | -0.253% |
| COCC(=O)Nc1c(C(=O)N2CCCC2)oc2ccccc12 | 6.72% |
| CNC(=O)/C(=C\C=C\c1ccccc1)NC(=O)c1ccc([N+](=O)[O-])cc1 | -78.9% (active) |
| O=C1NN(c2ccccc2)C(=O)/C1=C/c1ccc(-c2cccc(C(=O)O)c2)o1 | 28.7% |
| CCCCN(CCCC)C(=O)CCS(=O)(=O)c1ccc2c(c1)n(C)c(=O)c(=O)n2C | -1.58% |
| N#Cc1c(NC(=O)CSc2nc3ccccc3c(=O)n2Cc2ccco2)sc2c1CCCC2 | -19.1% |
| CCOCCCN(C)C1CCN(C(=O)c2oc3ccccc3c2NC(=O)COc2cccc(C)c2)CC1 | -107% (active) |
| CC(=O)c1ccc(NC(=S)N(Cc2ccccc2)C(C)C2CC2)cc1 (centres undefined) | -99.2% (active) |
| C[N+]1(CC(O)COc2ccccc2)CCN(C(=O)c2ccc([N+](=O)[O-])cc2)CC1 (centres undefined) | -11.2% |
| Cc1nc2nc[nH]n2c(=O)c1C/C=C/c1ccccc1 | -5.87% |
| COc1ccc(-n2cc(CNC3CCOCC3)c(-c3cccc(F)c3)n2)cc1 | -75% (active) |
| COc1cccc(C(=O)N2CCCC(CCC(=O)NCc3ccc(F)c(F)c3)C2)c1 (centres undefined) | -33.7% |
| O=C(COc1ccc(S(=O)(=O)N2CCCC2)cc1[N+](=O)[O-])N1CCCCC1 | -5.01% |
| OCCC1CN(Cc2ccc(Oc3ncccn3)cc2)CCN1CCc1ccccc1 (centres undefined) | -3.13% |
| CCC(=O)c1ccc(OCC(O)CN2CCN(c3cccc(C(F)(F)F)c3)CC2)cc1 (centres undefined) | -77.4% (active) |
| C[C@@H]1CCCCO[C@H](CN(C)Cc2ccccc2)[C@@H](C)CN([C@H](C)CO)C(=O)c2cc(NS(=O)(=O)c3ccc(Cl)cc3)ccc2O1 | -12% |
| COC(=O)[C@@H](Cc1ccccc1)NC(=O)NCCc1ccccc1 | -9.89% |
| CC(C)c1ccc(-c2noc(C3CCCN(S(C)(=O)=O)C3)n2)cc1 (centres undefined) | -21.4% |
| CN(C)CCNC(=O)/C(=C/c1cccc([N+](=O)[O-])c1)NC(=O)c1ccccc1 | -83.8% (active) |
| CCc1cccc(CC)c1N1C(=O)CC(Sc2ccccc2N)C1=O (centres undefined) | -2.21% |

| SMILES | activity change |
| --- | --- |
| COc1cccc(N2CC(NS(=O)(=O)c3ccc(Cl)cc3)CC2=O)c1 (centres undefined) | 25.6% |
| CN(C(=O)c1cccc(NC(=O)Cc2cccc([N+](=O)[O-])c2)c1)C1CCCCC1 | 18.4% |
| C[C@@H]1CN([C@H](C)CO)C(=O)CCCn2cc(nn2)CO[C@H]1CN(C)S(C)(=O)=O | 21.6% |
| Cc1ccc([C@@H]2CC=C(C(=O)O)[C@H](c3cccc(Cl)c3)N2S(=O)(=O)c2ccc(C)cc2)cc1 | -83.7% (active) |
| O=C(Nc1ccncc1)Nc1ccc(F)cc1 | 20.7% |
| C[C@H]1Cn2cnc(C(=O)N[C@@H](Cc3c[nH]c4ccccc34)C(=O)OC(C)(C)C)c2C(=O)N1 | -11.5% |
| CC(C)(C)N(CC#CCC(O)(c1ccccc1)C1CCCC1)CCO (centres undefined) | -6.97% |
| CCN(CC)CCN(C(=O)c1ccc2c(c1)CCCC2)c1nc2c(OC)cccc2s1 | -48.3% |
| CNC(=O)C1CN(C(=O)c2cccc(S(=O)(=O)N3CCc4ccccc43)c2)c2ccccc2O1 (centres undefined) | -2.85% |
| COc1ccc(NC(=O)CN2C(=O)NC(C)(c3ccccc3)C2=O)cn1 (centres undefined) | -3.34% |
| CC1=C(C(=O)OCC2CCCCC2)C(c2ccc(F)cc2)NC(=O)N1 (centres undefined) | -100% (active) |
| c1ccc2c(c1)nnn2-c1ccncc1 | 1.83% |
| CCOC(=O)C1CCN(C(=O)COc2cc(C)c(Br)c(C)c2)CC1 | -6.53% |
| CC1(C)Cc2cccc(OCC(=O)N3CCN(c4ccc([N+](=O)[O-])cc4)CC3)c2O1 | -91.8% (active) |
| CCN1C(=O)[C@H]2[C@@H](c3ccccc3)N[C@]3(CCCN(Cc4ccc(C)cc4)C3=O)[C@H]2C1=O | 28.9% |
| Cc1[nH]c2ccccc2c1C(=O)C(=O)NCc1nnnn1-c1cccc(F)c1 | -6.04% |
| CN(C)/C=C(/C(=O)c1ccc(Cl)cc1)S(=O)(=O)c1ccccc1 | 3.05% |
| CCN(CC)C(=O)C1=C(C)N(Cc2ccc(F)cc2)C(=O)C(CC(=O)NC2CCCC2)C1 (centres undefined) | -23.9% |
| O=C(NCCc1ccccc1)/C(=C\c1ccc([N+](=O)[O-])cc1)NC(=O)c1ccccc1 | -33.9% |
| COc1ccccc1NC(=O)C(CC(=O)O)Cc1cc(C)cc(C)c1 (centres undefined) | 12.9% |
| COc1cc2[nH]c(=O)n(Cc3ccc(C(=O)NC4CCN(Cc5ccccc5)CC4)cc3)c(=O)c2cc1OC | -8.47% |

| SMILES | activity change |
| --- | --- |
| CCOC(=O)c1cc(-c2sc(NC(=O)c3ccccc3)nc2C)n(CCO)n1 | -0.33% |
| COc1ccccc1NC(=O)C1=C(C)Nc2nc3ccccc3n2C1c1cccs1 (centres undefined) | 1.01% |
| CN(C)C(CNC(=O)c1cccc(S(=O)(=O)N2CCc3ccccc3C2)c1)c1ccccc1 (centres undefined) | -1.69% |
| N#Cc1ccc(C2=CC(=O)C[C@H](c3ccc(Cl)cc3)C2)cc1 | -83.2% (active) |
| CC(=O)c1ccc(NC(=O)N[C@@H](Cc2ccccc2)C(=O)O)cc1 | 0.757% |
| CCOC(=O)CSc1nc2c(sc(=S)n2CCc2ccccc2)c(=O)n1Cc1ccco1 | -91% (active) |
| C[C@H]1CN([C@@H](C)CO)C(=O)c2cc(C3=CCCCC3)cnc2O[C@@H]1CN(C)C(=O)Cc1ccccc1 | -6.94% |
| CCCn1c(C(Cc2ccccc2)NC(=O)COC)nc2ccccc21 (centres undefined) | -1.15% |
| COc1ccc(S(=O)(=O)N2CCC(C(=O)NCCC(=O)Nc3ccccc3OC)CC2)cc1 | 7.34% |
| N#Cc1ccc(OCC(=O)Nc2nc(-c3ccccn3)cs2)cc1 | 6.83% |
| CCCCCC(=O)N1C[C@H](O)[C@@H](n2cc(COC(=O)c3ccccc3)nn2)C[C@@H]1c1ccc(C)cc1 | -34.6% |
| COC(=O)c1ccccc1N=NNc1ccc([N+](=O)[O-])cc1 | 5.4% |
| CN(c1ccccc1)S(=O)(=O)c1ccc(C(=O)NCc2cccnc2)cc1 | -7.84% |
| C[C@@H]1CN([C@@H](C)CO)S(=O)(=O)c2ccc(-c3ccc(C(=O)N(C)C)cc3)cc2O[C@@H]1CN(C)Cc1ccccc1C(=O)O | -0.261% |
| CN1CCn2cnc(C(=O)NCC(=O)OC(C)(C)C)c2C1=O | 8.04% |
| CC1(C)Cc2c(C#N)c(SCc3nc4ccccc4[nH]3)nc(N3CCOCC3)c2CO1 | 1.1% |
| O=C(COC(=O)Cc1ccc(Cl)cc1Cl)NCc1ccco1 | -13.7% |
| O=C(CN1CCN(C/C=C/c2ccccc2)CC1)Nc1ccc(F)cc1F | -107% (active) |
| CCc1ccc(NC(=O)CN2CCC(C(=O)c3ccc(OC)cc3)CC2)cc1 | -75.5% (active) |
| C[C@H](NC(=O)c1nc[nH]c1C(=O)NCC(=O)OC(C)(C)C)C(=O)OCc1ccccc1 | -109% (active) |
| CCOC(=O)c1[nH]ncc1CN1CCCC(C(=O)c2ccc(OC)cc2C)C1 (centres undefined) | -6.21% |
